An excerpt weighted towards active compounds, which were near 21% of everything screened.
Pf growth 96h: inhibits malaria parasite growth, 96 h | Potency, µM (doses to about 28.7 µM), for inactives: at the highest dose activity change, negative = inhibition, most hits filed as inhibitors | 6.9% of 320,000 active | P. falciparum luciferase reporter growth, 96 h; note: potency is the fitted concentration of half-maximal effect; % is set by controls: 0 for no effect and ±100 for the full control effect
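Luminescence readout: decreased luciferase signal marks inhibited growth of reporter-expressing P. falciparum in infected red cells (2% hematocrit, 0.05% parasitemia final), exposed to compound two generations (96 h, 37 C, 5% CO2).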
Shiga inhibitor: Shiga toxin inhibition. 9.2% of 290,000 active. inhibition, % at 38.7 µM. Vero cells, Shiga toxin protein synthesis inhibition reporter; in the data active = inhibition mostly above about 28%, no sharp cut-off; inactive = mostly below about 43%; note: 0% is about no effect
Pf growth 48h: inhibits P. falciparum growth in the first generation, 48 h. 5.9% of 310,000 active. P. falciparum luciferase growth in erythrocytes, 48 h. Potency, µM (doses to about 28.7 µM), for inactives: at the top dose activity change, negative = inhibition, usual class: inhibitors. AID 504832; note: potency is the fitted concentration of half-maximal effect; % is set by controls: 0 for no effect and ±100 for the full control effect
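First compound was added to culture medium, then infected red cells at 0.1% parasitemia and 2% hematocrit (final). After incubation at 37 C under 5% CO2, luciferase detection reagent was dispensed and light output recorded.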
NS1 function inh: influenza NS1 inhibition; Potency, µM (top dose mostly 46.1 µM), for the others: top-dose activity, positive = more growth; 0.4% of 270,000 active; calls by dose curve; note: potency is the fitted concentration of half-maximal effect; actives are rising curves; nearly all actives have a fitted effect of over 50% in size
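OD600 was taken as the measure of yeast growth restored by compound in an NS1-expressing S. cerevisiae strain. Cells had been washed out of glucose medium and diluted 1:100 into galactose -URA medium, pH 6.0.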
SARS PLP yeast: blocks SARS-CoV papain-like protease in a yeast assay. S. cerevisiae expressing SARS-CoV PLpro, growth rescue. Potency, µM (highest dose often 32.9 µM), for inactives: at the highest dose activity, positive = growth rescue, usual class: activators. AID 485353. 0.19% of 330,000 active; calls by dose curve; note: potency is the fitted concentration of half-maximal effect; 0% is about no effect; nearly all actives have a fitted effect of over 55% in size
Cycloheximide cs: affects cycloheximide protein synthesis inhibition readout, counter-screen. max response, %. cell reporter, cycloheximide protein synthesis inhibition counterscreen. AID 2314. 12% of 300,000 active; in the data active = max response mostly above about 13%, no sharp cut-off; inactive = mostly below about 14%; note: read at 38.3 µM for the half of the compounds with a filed dose; 0% is about no effect
Numbers without * were called inactive; i = inactive; ? = inconclusive; · = no result given. Unless noted, calls come from the whole dose curve; as a rule, active = well fitted inhibition curve with a large enough effect; inconclusive = small, poorly fitted or top-dose-only effect, or another doubt; inactive = no such curve, though single readings can be large or run the other way.

SMILES | Pf growth 96h | Shiga inhibitor | Pf growth 48h | NS1 function inh | SARS PLP yeast | Cycloheximide cs
COc1ccc(-c2noc(N3CCC(C(=O)NCc4ccc(Cl)cc4)CC3)n2)cc1 | -2% | 1 | 31% | -1% | -5% | 0
CC(C)c1ccc(OCC(=O)Nc2ccc3oc(=O)ccc3c2)cc1 | 3.3µM* | 3 | -14% | -3% | -4% | -3
CCn1c(COc2ccccc2)nnc1SCC(=O)C(C)(C)C | 9.3µM* | 2 | 12µM* | 7% | 6% | 16
CCc1nnc(NC(=O)c2c(OC)cccc2OC)s1 | -5% | 10 | 34% | -13% | 2% | -2
O=C(NCc1ccccn1)c1ccc(OC2CCN(Cc3cccs3)CC2)cc1 | 4% | -8 | -8% | 5% | 9% | 2
O=S(=O)(c1ccccc1)N1CCN(c2nc(-c3cccnc3)nc3ccccc23)CC1 | 8.3µM* | · | ? | · | -2% | ·
O=C(NCc1ccc2c(c1)OCO2)C(=O)Nc1ccccc1 | 4% | 90* | 104% | 10% | 2% | 22*
COc1ccc(N2C(=O)C(C)(C)C2c2c(O)ccc3ccccc23)cc1 (stereo not given) | -2% | -3 | 8.3µM* | 25% | -12% | -2
CCOC(=O)Cc1nc2ccccc2o1 | 3.3µM* | 53 | 10% | · | 0% | 15*
O=C(Nc1ccon1)c1cc2c(s1)CCCC2 | 4% | 64* | 58% | -45% | -19% | 35*
NC(N)=NC(N)=Nc1c(F)c(F)c(F)c(F)c1F | · | · | · | 3% | · | ·
CCOc1ccc2oc(C(=O)N3CC(C)OC(C)C3)c(C)c2c1 (stereo not given) | 7.4µM* | 18 | ? | -5% | 10% | 24*
CCc1c(C)sc(NC(=O)Cn2nc(C)c([N+](=O)[O-])c2C)c1C(N)=O | -25% | 17 | 26% | -9% | 0% | -2
COc1cc(OC)cc(C(=O)Nc2nnc(NC(=S)Nc3ccccc3)s2)c1 | 10% | -15 | 34% | 19% | 3% | 11
O=C(OC(C(=O)NCc1ccc(F)cc1)c1ccccc1)c1ccco1 (stereo not given) | 1% | -5 | 29% | 4% | -1% | -2
Cn1c(Cc2cccs2)nnc1SCC(=O)N1CCc2ccccc21 | · | 12 | -13% | -1% | 0% | -4
Cc1ccc(-c2cc(C(F)F)n3ncc(C(=O)N4CCCCC4c4cccnc4)c3n2)cc1 (stereo not given) | 4.1µM* | -7 | 1.7µM* | -3% | -1% | -1
O=C(N/N=C/c1ccc(Cl)c([N+](=O)[O-])c1)c1ccc2nc[nH]c2c1 | ? | -3 | 3.3µM* | 1% | -3% | -7
CCCN(C(=O)COC(=O)Cn1c(=O)oc2ccccc21)c1c(N)n(Cc2ccccc2)c(=O)[nH]c1=O | 26% | · | 0% | · | 6% | ·
COc1ccc(Nc2nc(N3CCCCC3)c3ccccc3n2)cc1 | 4.7µM* | 37 | 7.4µM* | -207% | -15% | 10
COc1ccccc1NC(=O)NC1CCCCCCC1 | 12µM* | 35 | -28% | -6% | -7% | 14
CC(=O)c1ccc(S(=O)(=O)N2CCN(c3nc(-c4cccnc4)nc4ccccc34)CC2)cc1 | ? | · | 8.3µM* | · | -5% | ·
COc1ccc(CCNC(=O)c2cccc(S(=O)(=O)NC(C)c3ccccc3)c2)cc1 (stereo not given) | -23% | · | ? | · | -41% | ·
CCOc1ccc2nc(/N=C/c3c(C)[nH]n(-c4ccc(C)cc4)c3=O)sc2c1 | -9% | 33 | 61% | -16% | -77% | 33*
Cc1cc(C(=O)COC(=O)[C@H](C)NC(=O)c2ccco2)c(C)n1Cc1ccco1 | 12% | 59* | 478% | · | -1% | 35*
SMILES | Pf growth 96h | Shiga inhibitor | Pf growth 48h | NS1 function inh | SARS PLP yeast | Cycloheximide cs
CCOC(=O)N1CCN(Cc2nc(-c3ccccc3)no2)CC1 | · | 62* | 41% | -9% | 0% | 19
O=C(CCCc1ccccc1)NCCc1ccccc1 | 43% | 84* | 83% | -10% | -4% | 45*
C=CCC1(CC=C)CCCN1C(=O)c1cc(COc2cccc(OC)c2)on1 | -25% | 26 | ? | -14% | -4% | -2
CC(C)COC(=O)c1cc(=O)[nH]c2ccccc12 | -20% | 28 | -3% | -7% | -7% | 3
COc1ccc(OCC(=O)Nc2ccc3oc(=O)ccc3c2)cc1 | 9% | -15 | ? | 6% | 0% | 0
C/C(=N\NC(=O)c1ccc(CN2CCOCC2)cc1)c1ccc(NC(=O)c2ccccc2)cc1 | 39% | 63* | 261% | · | -6% | 41*
Cc1ccc2c(c1)N(C(=O)CCC(=O)NCCCN1CCC(Cc3ccccc3)CC1)CCO2 | 0% | -9 | ? | -10% | 0% | -2
COc1ccc(NC(=O)CN(C)CC(=O)Nc2ccc(Cl)c(S(=O)(=O)N(C)C)c2)cc1 | ? | 45 | -15% | · | 6% | 1
COc1ccc(C2CC(c3ccc(F)cc3)=NN2c2ccccc2)cc1OC (stereo not given) | ? | 90* | ? | 13% | -7% | 26*
C/C=C/c1cc(CN2CCN(c3ccc(OC)cc3)CC2)c(O)c(OC)c1 | ? | 2 | 1.5µM* | · | 0% | 2
O=C(O)/C=C/C(=O)Nc1ccc(Cc2ccc(NC(=O)/C=C/C(=O)O)cc2)cc1 | 5% | 34 | 4% | 3% | -4% | -2
CCOC(=O)c1sc(C)c2c1NC(C)(c1ccccc1)NC2=O (stereo not given) | ? | 37 | ? | -1% | 10% | -3
c1ccc2[nH]c(CSc3nccs3)nc2c1 | ? | 75* | 34% | 2% | -6% | 23*
CCCc1ccc(C#N)c(SC2CC(=O)N(c3ccc(OC)cc3)C2=O)n1 (stereo not given) | ? | -26 | 25% | 3% | -1% | 1
O=C(/C=C\Nc1ccccn1)c1ccccc1 | i | 55* | -53% | -172% | -21% | 17
CSCC[C@H](NC(=O)c1ccc2c(c1)OCO2)c1nnc2ccccn12 | 12% | -10 | 29% | -1% | 1% | -2
CC(C)c1ccc(/C=C/c2[nH]c(=O)[nH]c(=O)c2[N+](=O)[O-])cc1 | -15% | 19* | -13% | -15% | 3% | 13*
COc1ccc(CNC(=O)CCCNC(=O)c2ccc(Cl)cc2)cc1OC | -14% | -4 | 1% | -2% | 1% | 9
CCC(C)(C(=O)NC1CCCC1)N(Cc1cccs1)C(=O)c1ccc2c(c1)OCO2 (stereo not given) | 56% | 9 | -29% | -2% | 16% | 0
COc1ccc(C(C2C(=O)CC(C)(C)CC2=O)C2C(=O)CC(C)(C)CC2=O)cc1 | 32% | -17 | 32% | 15% | 1% | 1
O=C1NC2(CCCCC2)C(=O)N1c1cccc(Cl)c1 | 23% | -6 | 28% | 0% | -1% | -1
O=C(Cc1ccc(-n2cccc2)cc1)N1CCc2ccccc21 | ? | 47 | · | 5% | 1% | 20*
CC(NS(=O)(=O)c1ccccc1)C(c1cccs1)N1CCN(c2ccccc2)CC1 (stereo not given) | 8.3µM* | -2 | ? | -62% | 0% | -1
C[C@@H]1C(=O)OC[C@H]1NC(=O)OCc1ccccc1 | 69% | · | ? | · | 1% | ·
O=C(NNC(=S)NCc1ccccc1)c1cccnc1 | 2.1µM* | 7 | ? | 10% | -2% | 4
COc1ccc(Cc2nc3ccc(C(=O)N4CCCC4)cc3o2)cc1 | -85% | 106* | ? | -6% | 5% | 70*
CCNC(=O)c1cc2ccccc2o1 | 29% | -10 | 7% | 1% | -43% | -4

Screening results (PubChem)
